SW480 rerep: A quantitative high throughput screen for small molecules that induce DNA re-replication in SW480 colon adenocarcinoma cells; SW480 DNA re-replication, Hoechst DNA content imaging, 48 h; Potency, µM (highest dose often 46.1 µM), for the others: at the top dose re-replication activation, most hits filed as activators; actives 1.8% (n = 340,000); AID 624297, 2012; further: % of control where 0% means no effect; nearly all actives have a fitted effect of over 55% in size
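SW480 cells exposed to compounds for 48 hr at 37 C, 5% CO2, then Hoechst-stained 40 min. Nuclear DNA content imaged by fluorescence scanning (405 nm excitation, 500-530 nm emission); re-replication scored as increased high-intensity nuclei.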
KB-V1 MDR tox: qHTS assay for MDR1-selective chemotherapeutics: Primary screen using the drug-selected MDR subline cells KB-V1 | KB-V1 MDR cells viability, CellTiter-Glo, 72 h | Potency, µM (top dose mostly 46.1 µM), hits mostly cytotoxic | actives 3.4% (n = 400,000); further: on the % scale 0 is the no-effect control and ±100 the full control effect; nearly all actives have a fitted effect of over 60% in size
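Cytotoxicity toward P-gp-expressing KB-V1 cells was determined as loss of CellTiter-Glo luminescence after 72 h at 37 degrees C. Compounds were tested in quantitative HTS format across a concentration range, with curves fitted to normalized data.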
HT1080 IDH1KD tx: qHTS for induction of synthetic lethality in tumor cells producing 2HG: qHTS for the HT-1080-IDH1KD cell line; HT-1080 IDH1 knockdown viability, ATP luminescence, 48 h; Potency, µM (series often up to 46.1 µM), inactives show top-dose activity, negative = toxicity, actives largely listed as cytotoxic; actives 2% (n = 360,000); AID 686971, 2013;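 further: 0% = DMSO wells and -100% = cell-free medium wells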
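Cytotoxicity counter-line: IDH1KD HT-1080, 48 h, CellTiter-Glo. Curves classed by r2, magnitude and activity.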
MCF10A rerep: A quantitative high throughput screen for small molecules that induce DNA re-replication in MCF 10a normal breast cells. MCF 10A DNA re-replication, Hoechst nuclear intensity, 48 h. Potency, µM (doses to about 46.1 µM), inactives show at the highest dose activity, positive = re-replication, most hits filed as activators. actives 2.9% (n = 350,000); further: % of control where 0% means no effect; nearly all actives have a fitted effect of over 50% in size
HT1080NT lethal: qHTS for induction of synthetic lethality in tumor cells producing 2HG: qHTS for the HT-1080-NT fibrosarcoma cell line; HT-1080-NT fibrosarcoma viability, CellTiter-Glo ATP luminescence, 48 h; Potency, µM (top dose mostly 46.1 µM), without a hit: top-dose activity, negative = less viability, usual class: cytotoxic; actives 1.6% (n = 360,000);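 further: NT is the 2HG producing partner of a matched IDH1 knockdown line; 0% = DMSO-treated cells and -100% = media-only wells without cells; nearly all actives have a fitted effect of over 55% in size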
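A 48-hour cytotoxicity screen used HT-1080-NT cells plated 2 hours before compound delivery. ATP-based CellTiter-Glo luminescence measured viability, normalized to DMSO and no-cell controls.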
KB-3-1 cytotox: qHTS assay for MDR1-selective chemotherapeutics: Primary screen using the parental adenocarcinoma cell KB-3-1; AID 1347075, 2019; Potency, µM (doses to about 46.1 µM), hits mostly cytotoxic; KB-3-1 viability, CellTiter-Glo ATP luminescence, 72 h; actives 1.4% (n = 400,000); further: on the % scale 0 is the no-effect control and ±100 the full control effect; nearly all actives have a fitted effect of over 60% in size
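72 h, 37 °C compound treatment of KB-3-1 parental cells; CellTiter-Glo added, 10 min, luminescence read. Data corrected against DMSO-only plates and normalized before curve fitting.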
An asterisk follows results filed as active; i = inactive; u = inconclusive; x = no result shown; [ ] = remark or other dose. Hits are enriched below; roughly 7.9% of the tested compounds scored in any of these assays. The call rests on the fitted dose curve; in most records, active means well fitted curve in the direction sought with a large enough effect; inconclusive means small, poorly fitted or top-dose-only effect, or another doubt; inactive means no such curve, though single readings can be large; an effect the other way counts as inactive or inconclusive. Potency means the concentration at half of the fitted maximal effect.

SMILES | SW480 rerep | KB-V1 MDR tox | HT1080 IDH1KD tx | MCF10A rerep | HT1080NT lethal | KB-3-1 cytotox
Cc1ccc(C(=O)N2CC(=O)Nc3ccc(F)cc3C2c2ccccc2)cc1[N+](=O)[O-] (stereo not given) | 1% | 15µM* | -21% | 1% | -14% | i
COc1ccc(Cn2nnc3c(=O)[nH]c(C4CCCN(C(=O)c5ccccc5Cl)C4)nc32)cc1OC (stereo not given) | x | i | x | x | x | i
O=C(O)CCC(=O)N1CCN(c2nc(-c3ccccc3)c3cc(Br)ccc3n2)CC1 | u | i | -24% | 23µM* | -14% | i
Cc1cc(C)nc(Nc2ncc(O)n2-c2ccc(C)c(Cl)c2)n1 | -11% | i | 14% | 2% | 16% | i
CCN(CC)S(=O)(=O)c1cc(NC(=O)C(C)N2CCN(Cc3ccc4c(c3)OCO4)CC2)ccc1C (stereo not given) | 15µM* | 2.9µM* | -11% | u | -4% | 13µM*
Cn1nc(NC(=O)C(C)(C)C)c2c(F)cccc21 | -24% | i | 10% | 1% | 10% | i
O=C(O)c1cccc2c1C(=O)c1ccc(-c3ccc(OC(F)(F)F)cc3)cc1S2(=O)=O | -8% | i | -8% | 18% | -5% | i
Cc1cc(N2CCN(C)CC2)nc2ccc(NC(=S)N3CCCCCC3)cc12 | 14% | i | -9% | u | -14% | i
C=CCn1c(SCC(=O)Nc2ccc3c(c2)OCO3)nnc1-c1cc(Br)ccc1O | 0% | i | -21% | 694%[0.0737 µM] | 1% | i
CC(C)CC1(C)NC(=O)N(CC(=O)Nc2cccc(S(=O)(=O)N(C)c3ccccc3)c2)C1=O (stereo not given) | 0% | i | 4% | -9% | -14% | i
COC(=O)C1=CN(C)C=C(C(=O)OC)C1c1ccsc1 | 3% | i | 10% | -11% | 12% | i
Clc1ccc(SCc2nc3ccccc3[nH]2)cc1 | 1% | 23µM* | -18% | u | -14% | i
Cc1cc(C)c(S(=O)(=O)c2ccccc2C)c(OCCO)n1 | -3% | i | 15% | -1% | 12% | i
Cc1c(C(=O)NCc2ccc3c(c2)OCO3)sc(=O)n1Cc1ccc(S(C)(=O)=O)cc1 | x | u | -13% | x | 1% | u
CCOc1ccc(NC(=O)N2CCc3ccccc3C2)cc1 | 6% | i | 12% | -9% | 9% | i
Cc1ccc(Nc2c(-c3ccc(N4CCOCC4)cc3)nc3cnccn23)cc1 | u | i | -28% | 18µM* | -24% | i
O=C(N/N=C/c1c[nH]c2ccccc12)c1ccn[nH]1 | -59% | i | -1% | 0.58µM* | 4% | i
O=C(Nc1ccc(Cl)cc1)C1CCCC1 | -3% | i | 12% | 6% | 6% | i
Cc1cccc(C)c1NC(=O)NCCSc1snnc1C | -2% | i | 24% | 0% | 3% | i
COc1ccc(C(=O)/C=C/c2ccc(F)cc2)c(OC(=O)c2ccc([N+](=O)[O-])cc2)c1 | u | u | u | u | u | i
C/C(=N\NC1=NCCN1)c1ccc(Cl)cc1 | u | i | -17% | u | -23% | i
COc1cccc(C=C(C(C)=O)C(=O)c2ccccc2)c1 | x | u | 16µM* | x | u | u
COC(=O)c1ccc(C(=O)OC)c(NC(=S)N2CCCC2)c1 | 0% | i | 6% | 1% | 8% | i
CCCCSc1nc(N)c(NC(=O)c2ccco2)c(=O)[nH]1 | 0% | i | 12% | -1% | 11% | i
Cc1ccc(F)c([C@H]2[C@@H]3C=CCC[C@@]3(C)C(=O)N2Cc2ccccc2)c1 | -4% | i | -3% | 23µM* | -4% | i
SMILES | SW480 rerep | KB-V1 MDR tox | HT1080 IDH1KD tx | MCF10A rerep | HT1080NT lethal | KB-3-1 cytotox
COCCNC(=O)c1ccc2c(c1)nc(C)n2-c1cccc(F)c1 | 5% | 21µM* | -1% | 12% | -4% | i
CC(C)(C)OC(=O)N(Cc1ccccc1)Cc1cccc(OCc2cccc(NC(=O)c3ccccc3)c2)c1 | -57% | i | -2% | 0.29µM* | 2% | i
Cn1c(O)c(N=NC(=O)c2cc(-c3cccs3)nc3ccccc23)c2ccccc21 | 1% | u | -19% | u | -8% | i
COc1ccc(/C(N)=N/OC(=O)Cc2ccc(OC)c(OC)c2)cc1 | -6% | 8.2µM* | 16% | 2% | u | u
Cc1cnc(NC(=O)CC(C)c2ccccc2)s1 (stereo not given) | 5.8µM* | u | u | 10µM* | u | 21µM*
CC(C)Oc1cccc(C2CC(=O)Nc3cc4c(cc32)OCO4)c1 (stereo not given) | x | u | x | x | x | 3.7µM*
O=C(/C=C/[C@H]1O[C@@H](n2cnc3c(NC(=O)c4ccccc4)ncnc32)[C@H](O)[C@@H]1O)NCC1CCCO1 (stereo not given in full) | x | i | 17% | x | 20% | i
CCOc1cccc(-c2nn3c(-c4ccco4)nnc3s2)c1 | -2% | 9.2µM* | 12% | 9% | 9% | u
COc1cc(/C=C/C(=O)OCC(=O)NCCC2=CCCCC2)cc(OC)c1OC | -7% | i | 7% | 16% | 8% | u
c1ccc(-c2cc(N3CCOCC3)nc3ccccc23)cc1 | 7% | 21µM* | u | 29% | -12% | i
COc1ccccc1-c1sc2cc3c(cc2c1C#CCO)OCO3 | -1% | i | 5% | 21µM* | u | i
CC1(C)CC(=O)C(N=Nc2cccc(S(=O)(=O)N3CCOCC3)c2)=C(O)C1 | -2% | i | -7% | -5% | -1% | i
CCN(CC(=O)Nc1cccc(S(=O)(=O)N(C)c2ccccc2)c1)Cc1cccs1 | -3% | 4.6µM* | -3% | 17% | -8% | u
CC(C)=CCc1c2c(c3occ(-c4ccc(O)c(O)c4)c(=O)c3c1O)C=CC(C)(C)O2 | 15% | i | u | 9.2µM* | u | u
CC(=O)Nc1cccc(NC(=O)CSc2nnc(NC(=O)C3CC3)s2)c1 | -11% | i | 0% | -20% | 0% | i
CN(C)c1cccc2c1C(=O)c1ccccc1C2=O | -17% | u | -24% | -2% | -27% | i
O=C(CC1SC(=Nc2ccccc2)N(Cc2ccccn2)C1=O)Nc1ccc(Br)cc1 (stereo not given) | 16µM* | u | -19% | 23µM* | -4% | i
O=[N+]([O-])c1ccc(CNc2ccc(Cl)cc2)s1 | -7% | i | -20% | -10% | 5% | i
Cc1nn(Cc2ccc(Cl)cc2)c(C)c1NC(=O)CCCn1nc(C)c([N+](=O)[O-])c1C | -55% | u | -3% | 0% | -1% | i
CCOc1ccccc1C1CC(=O)Nc2cc3c(cc21)OCCO3 (stereo not given) | 2.9µM* | u | 4.1µM* | 7.3µM* | u | 0.46µM*
